The nature of test [1]: Validation screen for small molecules that induce DNA re-replication in SW480 colon adenocarcinoma cells (AID 504364). The procedure, abridged:
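SW480 cells seeded at 250 per well were exposed to compound or DMSO for 48 hr at 37 C, 5% CO2, then stained with Hoechst for 40 min. DNA content per nucleus was imaged (405 nm ex, 500-530 nm em).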

Test [2] addresses Phosphoglycerate kinase, glycosomal (Trypanosoma brucei brucei) (UniProt P07378). Put plainly: qHTS Validation Assay to Find Inhibitors of Phosphoglycerate Kinase (AID 504547). The procedure, abridged: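 Substrate/PGK mix plus compound; reaction started with GAPDH (100nM final) to form 1,3-BPG; 60 min RT; Kinase-Glo Plus 10 min; luminescence. TEA 100mM pH 7.6, MgCl2 5mM, Tween-20 0.01%.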

Test [3] addresses phosphoglycerate mutase (Leishmania major) (UniProt Q4Q090). Nature of the test: qHTS Validation Assay to Find Inhibitors of Phosphoglycerate Mutase (AID 504548).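 Note: end-point luminescence from Kinase-GloPlus after the PGAM reaction; series mostly up to about 58 µM.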 The procedure, abridged: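 L. major PGAM (1.25nM final) was added to substrate buffer and pinned compound, incubated 45 minutes at room temperature, then Kinase-GloPlus added; luminescence read after 10 minutes. Buffer: 100 mM TEA pH 7.6, 5 mM MgCl2, 0.01% Tween-20.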
(Quantitative high-throughput screening tests each substance at several concentrations.)

Test [4] concerns the target Ubiquitin carboxyl-terminal hydrolase 1 (Homo sapiens) (UniProt O94782). Put plainly: Inhibitors of USP1/UAF1: Pilot qHTS (AID 504865). Note: nearly all actives have a fitted effect of over 35% in size. Note: potency is the fitted concentration of half-maximal effect. The procedure, abridged: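 In 50mM HEPES pH 7.8 containing 0.5mM EDTA, 1mM TCEP, 0.1 mg/ml BSA and 0.01% Tween-20, 1nM USP1/UAF1 is exposed to compound for 15 min, then Ub-Rho (150nM final) is added and fluorescence is read over time.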

A short description of test [5]: qHTS for Inhibitors of ATXN expression: Validation of Cytotoxic Assay (AID 588349). Note: potency is the fitted concentration of half-maximal effect. The procedure, abridged:
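HEK293 cells were dosed with titrated compounds for 72 hr at 37 degrees C. Viability was read by CellTiter Glo luminescence, with intracellular ATP as the marker of cell survival.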

The nature of test [6]: qHTS for Inhibitors of ATXN expression: Validation (AID 588378). Note: nearly all actives have a fitted effect of over 75% in size. Note: potency is the fitted concentration of half-maximal effect. The procedure, abridged: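 Compounds were pinned onto attached HEK293 cells carrying an ATXN2-firefly luciferase construct and incubated 24 hrs at 37 degrees C. Each well then received a fluorescent viability reagent followed by luciferase substrate for end-point luminescence.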
Test [7] concerns the target Peptidyl-prolyl cis-trans isomerase NIMA-interacting 1 (Homo sapiens) (UniProt Q13526). Nature of the test: qHTS Validation Assay to Find Inhibitors of Pin1 (AID 504536; active = well fitted inhibition curve with a large enough effect in the polarisation, with a control signal flat, not every such curve was filed as active; the % refers to the polarisation). In outline:
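Fluorescence polarization competition: compounds (titration) displace HiFluor-488-labeled Pin1-1b peptide from Pin1 (0.3 uM final) in pH 7.5 HEPES buffer with DTT, 10 min at room temperature; %Activity normalized to no-enzyme wells, curves fitted.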

The target of test [8] is Estrogen receptor (Homo sapiens) (UniProt P03372). Nature of the test: qHTS assay for small molecule agonists of estrogen receptor alpha signaling (AID 588514; calls by dose curve; note: nearly all actives have a fitted effect of over 70% in size). The procedure, abridged:
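ER-alpha-UAS-bla GripTite HEK 293 cells in medium with 2% charcoal/dextran-treated FBS were treated with compound titrations at 37 C for 18 hrs; beta-lactamase reporter read by CCF4 fluorescence after 2 hrs at RT.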

In test [9] the target is DNA dC->dU-editing enzyme APOBEC-3G (Homo sapiens) (UniProt Q9HC16). Put plainly: qHTS for inhibitors of Vif-A3G interactions: Validation (AID 588379). The procedure, abridged: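 HeLa cells stably expressing Vif and A3G-eYFP, 700 cells/well, incubated overnight at 37 deg C, then exposed to compound overnight at 37 deg C. Inhibition of Vif-mediated degradation read as increased yellow fluorescence (Ex 488/Em 500-530) by laser-scanning cytometry.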

This note sets out measurements from PubChem BioAssay (NCATS).

Where “and” joins values, the source holds several entries; their conditions need not be identical. Equal entries are not always repeated. Inconclusive results are not listed. Calls of active or inactive are those of the source. Unless noted, calls come from the whole dose curve; as a rule, active = well fitted curve in the direction sought with a large enough effect; inconclusive = small, poorly fitted or top-dose-only effect, or another doubt; inactive = no such curve, though single readings can be large; an effect the other way counts as inactive or inconclusive.

Chain of Ubiquitin carboxyl-terminal hydrolase 1 (Homo sapiens) (O94782 whole entry, looked up): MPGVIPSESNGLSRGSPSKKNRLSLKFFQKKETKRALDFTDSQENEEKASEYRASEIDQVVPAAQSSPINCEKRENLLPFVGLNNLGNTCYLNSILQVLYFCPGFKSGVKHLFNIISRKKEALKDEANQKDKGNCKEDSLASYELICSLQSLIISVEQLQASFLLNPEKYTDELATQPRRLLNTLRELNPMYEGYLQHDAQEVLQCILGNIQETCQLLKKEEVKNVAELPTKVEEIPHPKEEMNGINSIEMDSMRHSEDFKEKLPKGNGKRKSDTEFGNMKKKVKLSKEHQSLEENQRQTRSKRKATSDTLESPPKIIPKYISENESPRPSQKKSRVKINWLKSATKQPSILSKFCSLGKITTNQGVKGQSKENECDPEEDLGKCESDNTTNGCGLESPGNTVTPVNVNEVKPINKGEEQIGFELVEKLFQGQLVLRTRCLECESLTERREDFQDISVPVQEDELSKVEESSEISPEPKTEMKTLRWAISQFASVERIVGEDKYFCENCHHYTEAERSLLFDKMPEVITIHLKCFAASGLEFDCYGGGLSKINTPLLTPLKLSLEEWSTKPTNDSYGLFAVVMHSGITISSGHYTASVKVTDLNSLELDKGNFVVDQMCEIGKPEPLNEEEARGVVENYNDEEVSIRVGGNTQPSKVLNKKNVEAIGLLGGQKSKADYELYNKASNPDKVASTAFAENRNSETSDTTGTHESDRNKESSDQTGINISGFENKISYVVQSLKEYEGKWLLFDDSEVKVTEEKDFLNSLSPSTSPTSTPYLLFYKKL
Chain of phosphoglycerate mutase (Leishmania major) (Q4Q090 1-553): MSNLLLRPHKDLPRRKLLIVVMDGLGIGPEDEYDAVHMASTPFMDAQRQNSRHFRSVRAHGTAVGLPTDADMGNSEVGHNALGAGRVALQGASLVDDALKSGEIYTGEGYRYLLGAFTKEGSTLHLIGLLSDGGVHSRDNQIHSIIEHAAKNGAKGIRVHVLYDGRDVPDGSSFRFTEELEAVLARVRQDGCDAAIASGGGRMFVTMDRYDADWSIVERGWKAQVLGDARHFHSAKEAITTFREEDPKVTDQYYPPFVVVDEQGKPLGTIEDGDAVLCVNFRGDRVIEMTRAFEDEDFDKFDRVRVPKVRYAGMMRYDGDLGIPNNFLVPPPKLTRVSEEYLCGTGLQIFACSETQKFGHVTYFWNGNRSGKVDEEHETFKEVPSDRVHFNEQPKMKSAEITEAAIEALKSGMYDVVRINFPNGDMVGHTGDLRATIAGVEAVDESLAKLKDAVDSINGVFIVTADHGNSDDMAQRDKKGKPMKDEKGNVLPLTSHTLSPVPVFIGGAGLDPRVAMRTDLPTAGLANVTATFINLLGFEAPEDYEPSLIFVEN
Chain of Phosphoglycerate kinase, glycosomal (Trypanosoma brucei brucei) (P07378 whole entry, looked up): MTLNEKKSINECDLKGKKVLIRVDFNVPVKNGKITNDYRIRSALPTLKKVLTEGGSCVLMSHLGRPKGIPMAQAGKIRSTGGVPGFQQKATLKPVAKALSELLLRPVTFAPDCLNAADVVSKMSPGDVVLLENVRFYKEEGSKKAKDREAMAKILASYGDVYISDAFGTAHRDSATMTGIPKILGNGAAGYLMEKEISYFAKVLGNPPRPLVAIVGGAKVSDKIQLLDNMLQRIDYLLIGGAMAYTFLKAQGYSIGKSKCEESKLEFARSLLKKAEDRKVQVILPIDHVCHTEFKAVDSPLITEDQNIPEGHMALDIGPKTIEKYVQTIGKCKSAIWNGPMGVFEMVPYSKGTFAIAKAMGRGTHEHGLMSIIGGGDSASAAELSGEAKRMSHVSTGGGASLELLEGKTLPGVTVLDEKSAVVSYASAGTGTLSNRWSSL
Chain of Peptidyl-prolyl cis-trans isomerase NIMA-interacting 1 (Homo sapiens) (Q13526 whole entry, looked up): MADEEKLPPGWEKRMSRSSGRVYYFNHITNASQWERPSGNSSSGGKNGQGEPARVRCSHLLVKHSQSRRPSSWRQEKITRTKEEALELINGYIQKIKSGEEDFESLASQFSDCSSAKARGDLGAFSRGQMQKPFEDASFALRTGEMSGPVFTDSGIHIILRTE
Chain of Estrogen receptor (Homo sapiens) (P03372 whole entry, looked up): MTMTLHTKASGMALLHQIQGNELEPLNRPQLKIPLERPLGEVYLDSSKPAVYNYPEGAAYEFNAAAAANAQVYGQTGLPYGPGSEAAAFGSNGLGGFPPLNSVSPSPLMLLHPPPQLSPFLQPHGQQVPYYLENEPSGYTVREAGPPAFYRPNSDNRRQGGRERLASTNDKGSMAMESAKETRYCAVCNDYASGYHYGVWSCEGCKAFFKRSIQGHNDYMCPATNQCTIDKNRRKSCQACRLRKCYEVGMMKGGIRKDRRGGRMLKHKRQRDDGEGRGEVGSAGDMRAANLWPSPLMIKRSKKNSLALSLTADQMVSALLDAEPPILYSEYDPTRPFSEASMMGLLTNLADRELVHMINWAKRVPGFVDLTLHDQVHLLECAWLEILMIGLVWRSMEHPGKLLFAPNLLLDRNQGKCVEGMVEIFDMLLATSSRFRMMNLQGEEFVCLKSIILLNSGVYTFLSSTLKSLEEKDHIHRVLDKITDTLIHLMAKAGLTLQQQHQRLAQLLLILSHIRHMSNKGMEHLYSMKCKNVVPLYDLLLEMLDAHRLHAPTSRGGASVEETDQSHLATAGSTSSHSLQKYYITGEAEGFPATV
Chain of DNA dC->dU-editing enzyme APOBEC-3G (Homo sapiens) (Q9HC16 whole entry, looked up): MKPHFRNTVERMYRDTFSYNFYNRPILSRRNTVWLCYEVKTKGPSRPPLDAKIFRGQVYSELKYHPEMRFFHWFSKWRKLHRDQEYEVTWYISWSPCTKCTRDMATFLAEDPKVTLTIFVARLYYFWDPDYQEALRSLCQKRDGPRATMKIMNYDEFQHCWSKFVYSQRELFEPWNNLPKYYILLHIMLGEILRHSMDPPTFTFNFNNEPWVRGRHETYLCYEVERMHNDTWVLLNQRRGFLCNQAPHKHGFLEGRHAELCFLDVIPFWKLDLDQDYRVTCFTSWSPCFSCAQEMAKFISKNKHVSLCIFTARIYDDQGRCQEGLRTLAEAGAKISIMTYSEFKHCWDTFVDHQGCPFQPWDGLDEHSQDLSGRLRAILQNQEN

Consider `NC(=O)c1ncn([C@@H]2O[C@H](CO)[C@@H](O)[C@H]2O)c1O`, for which the outcome in test [1], in test [2] and in test [3] was inactive. In addition, the Potency entry in [4], in test [5] and in test [6] was “inactive” throughout.

For `NS(=O)(=O)c1cc2c(cc1Cl)NC(C1CC3C=CC1C3)NS2(=O)=O` (configuration not stated), the result in test [1], in test [2] and in test [3] was inactive. Besides, the Potency result in [4], in test [5] and in test [6] was “inactive” in each case.

Take `CN1C[C@H](C(=O)N[C@]2(C)O[C@@]3(O)[C@@H]4CCCN4C(=O)[C@H](Cc4ccccc4)N3C2=O)C[C@@H]2c3cccc4[nH]cc(c34)C[C@H]21`: the call in test [7], in [2] and in test [3] was inactive. The Potency entry in test [5] and in test [6] was “inactive” throughout.

Regarding `NC(=Nc1ccccc1)Nc1ccccc1`, the Potency entry in test [4] and in test [8] was “inactive” throughout.

Turning to `COC(=O)C1=C(C)NC(C)=C(C(=O)OCCN(C)Cc2ccccc2)C1c1cccc([N+](=O)[O-])c1` (configuration not stated), the call in test [2] and in test [3] was inactive. Besides, the Potency in [5] is 20 µM (active); in [6] it was 35.5 µM (active).

In the case of `Cc1cccc(C)c1NC(=O)C(C)N` (configuration not stated), the call in test [7], in [2] and in test [3] was inactive. Further, the Potency entry in test [4], in test [5] and in test [6] was “inactive” throughout.

Regarding `CCN(CC)CCCN(c1ccccc1)C1Cc2ccccc2C1`, the result in [7], in [2] and in test [3] was inactive. In addition, the Potency result in test [4] is “inactive”.

For the compound `Cc1cc(C)c(/C=C2\C(=O)Nc3ccccc32)[nH]1`, the compound was classed as inactive in test [1], in test [2] and in test [3]. The Potency in [4] is 7.52 µM (active). Further, in test [6], the Potency entry is “inactive”.

In the case of `CN(C)CCCN1c2ccccc2Sc2ccccc21`, the compound was called inactive in [7], in [2] and in test [3]. Moreover, the Potency entry in test [4] was “inactive”.

Consider `CCc1cccc(N(C)C(N)=Nc2cccc3ccccc23)c1`, for which the result in test [7], in test [2] and in test [3] was inactive. In test [4], the Potency entry is “inactive”.

As for `CC(=O)OCC1=C(C(=O)O)N2C(=O)[C@@H](NC(=O)Cc3cccs3)[C@H]2SC1`, the compound was called inactive in test [1], in test [2] and in test [3]. Also, the Potency entry in test [4] and in test [6] was “inactive” each time.

Consider `NC(=O)c1cn(Cc2c(F)cccc2F)nn1`, for which the outcome in test [7], in [2] and in [3] was inactive. For the same compound, the Potency entry in [4] and in test [6] was “inactive” in each case.

Regarding `CC(=O)[C@@]1(O)CC[C@H]2[C@@H]3CCC4=CC(=O)CC[C@]4(C)[C@H]3CC[C@@]21C`, the compound was called inactive in test [7], in [2] and in [3]. In addition, the Potency result in test [4] and in [6] was “inactive” throughout.

`CCCOc1ccccc1-c1nc2n[nH]nc2c(=O)[nH]1`: the call in [1], in [2], in [3] and in [9] was inactive. Moreover, the Potency entry in test [4] and in test [6] was “inactive” throughout.

`CC(=O)[C@]1(O)Cc2c(O)c3c(c(O)c2[C@@H](O[C@H]2C[C@H](N)[C@H](O)[C@H](C)O2)C1)C(=O)c1ccccc1C3=O`: the compound was called inactive in [2] and in test [3]. Moreover, the Potency in test [4] was 50.1 µM (active) and 39.8 µM (active).

`COC(=O)C1=C(C)NC(C)=C(C(=O)OC(C)(C)CN(C)CCC(c2ccccc2)c2ccccc2)C1c1cccc([N+](=O)[O-])c1` (configuration not stated): the outcome in test [7], in test [2] and in test [3] was inactive.

For `C[C@@H](O)[C@H]1C(=O)N2C(C(=O)O)=C(SCCN=CN)C[C@H]12`, the compound was classed as inactive in test [2] and in test [3]. The Potency result in test [4] and in test [6] was “inactive” each time.

With `CN1C(=O)CC[C@H]1c1cccnc1`, the compound was classed as inactive in test [7], in test [2] and in test [3]. Also, the Potency result in test [4] and in [6] was “inactive” throughout.

Regarding `CC(C)(C)c1ccc(C(=O)CCCN2CCC(OC(c3ccccc3)c3ccccc3)CC2)cc1`, the compound was called inactive in test [7], in [2] and in [3]. For the same compound, the Potency entry in test [5] and in test [6] was “inactive” in each case.

Turning to `CO[C@@]1(NC(=O)CSCC#N)C(=O)N2C(C(=O)O)=C(CSc3nnnn3C)CS[C@@H]21`, the call in test [1], in [2] and in test [3] was inactive. Also, the Potency entry in [4], in test [5] and in test [6] was “inactive” throughout.

On to `CN(C)CCCN1c2ccccc2Sc2ccc(C(F)(F)F)cc21`, for which the result in test [7], in test [2] and in [3] was inactive.

Turning to `c1cc(CN2CCCCC2)cc(OCCCNc2nc3ccccc3s2)c1`, the result in [7], in test [2], in [3] and in [9] was inactive. For the same compound, the Potency result in test [4] is “inactive”.

For `NC1=NCC2c3ccccc3Cc3ccccc3N12` (configuration not stated), the compound was classed as inactive in test [7], in test [2] and in test [3]. For the same compound, the Potency entry in [4], in test [5] and in test [6] was “inactive” each time.
